Screens (PubChem)
PLC-beta3 inh = human PLC-beta3 inhibitors, primary screen, biochemical, fluorescence. 1-phosphatidylinositol 4,5-bisphosphate phosphodiesterase beta-3 (Homo sapiens), Q01970. Purified PLC-beta3, fluorogenic substrate. inhibition, % at 12.2 µM. actives 0.18% (n = 370,000). AID 720704, 2013; in the data active = inhibition above about 11%
ADAM10 inh = human ADAM10 inhibitors, primary screen, biochemical, QFRET, HTS | inhibition, % at 7 µM | actives 0.62% (n = 370,000) | recombinant ADAM10, EDANS/DABCYL FRET peptide cleavage, 3 h;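 active = inhibition above a per-campaign cutoff equal to the mean of compounds falling between control-based bounds plus 3 SD, cut at about 20% in these data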
Rce1 inhib = yeast Rce1p protease inhibitors, primary screen, biochemical, fluorescence, cell-free homogeneous | CAAX prenyl protease 2 (Saccharomyces cerevisiae (strain ATCC 204508 / S288c)), Q03530 | calls only | AID 2563, 2010 | yeast membranes, quenched prenylated peptide cleavage fluorescence | actives 0.27% (n = 290,000);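 active = fall in fluorescence gain of 50% or more versus controls, with final raw signal at or below 3038400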
ADAM17 inh = ADAM17 inhibitors, primary screen, biochemical, QFRET; recombinant ADAM17, EDANS/DABCYL FRET peptide cleavage; inhibition, % at 6.95 µM; actives 0.83% (n = 370,000);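 active = inhibition above the mean of compounds lying between control limits plus 3 SD, set per campaign, cut at about 8.5% in these data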
PLCg1 inh = PLC-gamma1 enzyme inhibitors, primary screen, biochemical, fluorescence, purified enzyme. inhibition, % at 12.2 µM. 1-phosphatidylinositol 4,5-bisphosphate phosphodiesterase gamma-1 (Homo sapiens), P19174. fluorogenic substrate. actives 0.84% (n = 370,000)
Target sequence (P19174 whole entry, looked up): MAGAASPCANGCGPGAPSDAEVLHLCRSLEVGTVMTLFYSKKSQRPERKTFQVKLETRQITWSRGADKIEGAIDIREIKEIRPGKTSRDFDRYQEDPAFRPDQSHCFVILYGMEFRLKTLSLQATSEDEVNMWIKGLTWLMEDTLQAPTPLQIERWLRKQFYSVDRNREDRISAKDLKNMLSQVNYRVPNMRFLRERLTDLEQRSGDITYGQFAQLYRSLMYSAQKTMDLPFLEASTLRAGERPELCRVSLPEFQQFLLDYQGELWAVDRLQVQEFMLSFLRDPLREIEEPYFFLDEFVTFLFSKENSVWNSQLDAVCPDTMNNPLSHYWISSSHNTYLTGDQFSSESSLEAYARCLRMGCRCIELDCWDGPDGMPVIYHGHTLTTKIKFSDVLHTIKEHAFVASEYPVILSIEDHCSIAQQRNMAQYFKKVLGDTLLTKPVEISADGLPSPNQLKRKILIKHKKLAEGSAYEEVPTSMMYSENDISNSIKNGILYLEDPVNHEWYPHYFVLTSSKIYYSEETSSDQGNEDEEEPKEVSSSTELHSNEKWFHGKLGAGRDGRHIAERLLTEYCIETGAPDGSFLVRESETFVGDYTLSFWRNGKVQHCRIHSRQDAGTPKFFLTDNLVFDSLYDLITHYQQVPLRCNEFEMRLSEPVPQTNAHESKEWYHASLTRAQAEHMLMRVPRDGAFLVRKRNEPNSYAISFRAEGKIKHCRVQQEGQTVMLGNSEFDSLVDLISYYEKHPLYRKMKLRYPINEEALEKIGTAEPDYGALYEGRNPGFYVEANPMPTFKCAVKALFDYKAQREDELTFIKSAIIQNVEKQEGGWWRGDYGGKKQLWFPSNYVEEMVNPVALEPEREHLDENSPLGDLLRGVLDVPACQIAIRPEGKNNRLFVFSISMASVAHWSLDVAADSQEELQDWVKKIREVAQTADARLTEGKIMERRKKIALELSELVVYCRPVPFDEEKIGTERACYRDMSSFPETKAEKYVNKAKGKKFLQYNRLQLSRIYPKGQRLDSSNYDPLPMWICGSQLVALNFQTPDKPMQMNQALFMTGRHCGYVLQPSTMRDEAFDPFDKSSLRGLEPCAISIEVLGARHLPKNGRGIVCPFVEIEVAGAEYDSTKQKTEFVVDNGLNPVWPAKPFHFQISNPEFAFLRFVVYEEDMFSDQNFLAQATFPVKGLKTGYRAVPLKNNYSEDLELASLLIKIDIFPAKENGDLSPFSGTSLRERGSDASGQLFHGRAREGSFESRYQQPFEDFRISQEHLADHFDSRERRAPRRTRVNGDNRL
PLCg1 ctr = PLC-gamma1 enzyme inhibitors, counter-screen for PLC-beta3 inhibitor project, biochemical, fluorescence; shares compounds with PLCg1 inh; purified PLC-gamma1, fluorogenic substrate; inhibition, % at 12.3 µM; actives 3.1% (n = 3,300); AID 743258, 2014
PLCb3 confirm = PLC-beta3 inhibitor confirmation, biochemical, fluorescence, purified enzyme | shares compounds with PLCg1 inh | fluorogenic substrate fluorescence | inhibition, % at 12.3 µM | actives 1% (n = 3,300); in the data active = inhibition above about 11%
A number is an active result; 0 = inactive; - = not tested or not shown. Most compounds without a hit are left out; they make up all but 2.1% or so of the library. Cut-off read from the data, not from the text of the source, unless noted: active = inhibition above about 9.5%; inactive = the rest.

SMILES | PLC-beta3 inh | ADAM10 inh | Rce1 inhib | ADAM17 inh | PLCg1 inh | PLCg1 ctr | PLCb3 confirm
S=C(NC1CCCCC1)N1CCc2ccccc2C1 | 0 | 0 | 0 | 0 | 9.9 | 0 | 0
Cc1c(-c2nnc(SCC(=O)O)n2-c2ccccc2Br)nnn1-c1ccccc1 | 0 | 0 | 0 | 0 | 14 | 0 | 0
O=C(NCCc1ccccc1Cl)[C@@H]1CCCN1C(=O)[C@@H](NC(=O)N1CCOCC1)C1CCCCC1 | 0 | 0 | - | 0 | 0 | - | -
Cc1ccc2cc(CCNC(=O)C3CCCC3)c(=O)[nH]c2c1 | 11 | 0 | 0 | 0 | 0 | 0 | 0
COc1ccccc1C/C(N)=N/O | 11 | 0 | 0 | 0 | 0 | 0 | 0
C#CCN(C[C@H]1[C@H](OC(=O)NCc2ccc(OC)c(OC)c2)[C@H](OC(=O)NCc2ccc(OC)c(OC)c2)C[C@H]2C(=O)N(c3ccccc3)C(=O)[C@@H]12)S(=O)(=O)c1ccc(C)cc1 | 0 | 0 | - | 0 | 0 | - | -
CCCNC(=O)C1(C)CCCN(C(=O)CN2C(=O)c3ccccc3C2=O)C1 (stereo unspecified) | 0 | 0 | - | 0 | 10 | 0 | 0
Nc1nonc1C(=O)NCCNCc1ccccc1OCc1ccccc1F | 0 | 0 | 0 | 0 | 0 | - | -
COc1ccc(CSC2=C(C#N)C(=O)NC3(CCCCC3)S2)cc1 | 0 | 0 | - | 0 | 0 | - | -
Cc1cc(C)nc(SCCn2c(N3CCCCC3)nc3c2c(=O)n(C)c(=O)n3C)n1 | 0 | 0 | - | 0 | 9.6 | 0 | 0
O=C(Nc1ccccc1N1CCN(C(=O)c2ccc(Cl)cc2)CC1)c1cccc(F)c1 | 0 | 0 | 0 | 0 | 12 | 0 | 0
COCCCNc1nc2c(c(=O)n(Cc3ccc(OC)cc3)c(=O)n2C)n1C | 0 | 0 | 0 | 0 | 10.0 | 0 | 0
COc1ccc(-c2cc(C(=O)Nc3ccc(C)c(C)c3)no2)cc1 | 0 | 0 | 0 | 0 | 12 | 0 | 0
CCN(CC)CC#CCC(OC)(c1ccccc1)c1ccccc1 | 0 | 0 | 0 | 0 | 0 | - | -
COC(=O)[C@]12C[C@H](CC(=O)NCCCN3CCCC3=O)C(=O)N(Cc3ccco3)C1=C[C@H](COCc1ccccc1)O[C@@H]2C | 0 | 0 | - | 0 | 0 | - | -
CC(C)(C)NC(=O)C(=O)NNC(=O)COc1ccccc1 | 0 | 0 | 0 | 0 | 0 | - | -
CN1CCN(NC(=O)/C=C/c2cccc([N+](=O)[O-])c2)CC1 | 0 | 0 | 0 | 0 | 12 | 0 | 0
COC(=O)C(NC(=O)c1ccc(F)cc1)(Nc1ncc(S(=O)(=O)c2ccc([N+](=O)[O-])cc2)s1)C(F)(F)F (stereo unspecified) | 0 | 0 | 0 | 0 | 0 | - | -
O=C(c1ccco1)N1CCN(Cc2nnc(-c3ccccc3F)o2)CC1 | 0 | 0 | 0 | 0 | 9.8 | 0 | 0
O=C(O)c1ccc(S(=O)(=O)NCC2CCCO2)cc1 (stereo unspecified) | 0 | 0 | 0 | 0 | 11.0 | 0 | 0
CC(C)OC(=O)CSc1nc2c(c(C3CC=CCC3)c1C#N)CCC2 (stereo unspecified) | 0 | 0 | 0 | 0 | 9.6 | 0 | 0
CC(C)c1ccc(NC(=O)C(c2ccc3c(c2)OCO3)N2CCCCC2)cc1 (stereo unspecified) | 0 | 0 | 0 | 0 | 0 | - | -
COC(=O)CSc1nnc2n(-c3ccc(OC)cc3)c(=O)c3c4c(sc3n12)CCCCC4 | 0 | 0 | 0 | 0 | 10.0 | 0 | 0
O=C(CN(c1cccc([N+](=O)[O-])c1)S(=O)(=O)c1ccccc1)NCc1cccnc1 | 0 | 0 | 0 | 0 | 0 | - | -
O=C1C(=C(I)I)c2ccccc2-c2ccccc21 | 0 | 0 | - | 0 | 34 | 39 | 0
SMILES | PLC-beta3 inh | ADAM10 inh | Rce1 inhib | ADAM17 inh | PLCg1 inh | PLCg1 ctr | PLCb3 confirm
Cn1cc(/C=N/NC(N)=S)c2ccccc21 | 0 | 0 | 0 | 0 | 10 | 0 | 0
CCC1(c2ccc(Cl)cc2)NC(=O)N(CC(=O)NC2CCCC(C)C2C)C1=O (stereo unspecified) | 0 | 0 | - | 0 | 0 | - | -
C=CCc1c(C)nc(-c2ccccc2)nc1N/N=C/c1ccccc1 | 0 | 0 | 0 | 0 | 0 | - | -
Cc1cc(C)c2c(CN(C)Cc3ccccc3)cc(=O)oc2c1 | 0 | 0 | - | 0 | 0 | - | -
CCOc1ccc(NC(=O)CN(C)C(=O)c2ccc(C)o2)cc1OCC | 0 | 0 | 0 | 0 | 15.0 | 0 | 0
COc1ccc(CN2C(C(=O)NCC(C)C)CSCCS2(=O)=O)cc1 (stereo unspecified) | 0 | 0 | - | 0 | 0 | - | -
CC(=O)Nc1ccc(NC(=O)c2ccccc2S(=O)(=O)c2ccc([N+](=O)[O-])cc2)cc1 | 0 | 0 | 0 | 0 | 0 | - | -
Cc1nn(C)cc1S(=O)(=O)Nc1ccc(C(F)(F)F)cc1 | 0 | 0 | 0 | 0 | 0 | - | -
CCOn1c(-n2nc(C)cc2C)nc2ccccc2c1=O | 0 | 0 | 0 | 0 | 0 | - | -
CCOC(=O)CC1(CCc2ccccc2)Oc2ccccc2N1S(=O)(=O)c1ccc(C)cc1 (stereo unspecified) | 0 | 0 | - | 0 | 11.9 | 0 | 0
CN(C(=O)c1ccc2c(c1)OCCO2)c1c(N)n(Cc2ccccc2)c(=O)[nH]c1=O | 0 | 0 | 0 | 0 | 0 | - | -
COc1cc2c(c(OC)c1OC)-c1ccc(OC)c(=O)cc1C(NC(C)=O)CC2 (stereo unspecified) | 0 | 0 | 0 | 0 | 10 | 0 | 0
COc1cccc(CC(=O)O[C@@H]2CCC[C@@]3(C(=O)N(Cc4ccccc4)c4ccccc43)[C@H]2NC(=O)CCc2ccccc2)c1 | 0 | 0 | - | 0 | 0 | - | -
NC(Cc1ccc(C(F)(F)F)cc1)c1csc(Nc2cc(Oc3ccccc3)ncn2)n1 (stereo unspecified) | 0 | 0 | - | 0 | 9.7 | 0 | 0
Cn1c(=O)n(Cc2ccc(Cl)cc2)c(=O)c2c1nc1n2CCN1Cc1ccco1 | 0 | 0 | 0 | 0 | 11 | 0 | 0
O=C(c1cccc(C(F)(F)F)c1)N1CCOC12CCN(c1ncc(C(F)(F)F)cc1Cl)CC2 | 0 | 0 | 0 | 0 | 11 | 0 | 0
NC(=O)C1CCN(c2nc(-c3ccc4c(c3)OCCCO4)cs2)CC1 | 0 | 0 | - | 0 | 0 | - | -
Cc1nn(-c2ccccc2)c(N)c1N=Nc1cccnc1 | 10.9 | 0 | 0 | 0 | 0 | 0 | 0
COC(=O)c1ccccc1NC(=O)Cn1cnc2c1c(=O)n(C)c(=O)n2C | 0 | 0 | 0 | 0 | 10.3 | 0 | 0
O=C(C[n+]1ccccc1)N/N=C/c1ccco1 | 0 | 0 | 0 | 0 | 9.5 | 0 | 0
COCCNC(=O)c1cc(-c2ccccc2)nn1CC1CC(c2cccc([N+](=O)[O-])c2)=NO1 (stereo unspecified) | 0 | 0 | 0 | 0 | 0 | - | -
O=C(COc1ncnc2ccccc12)NC1CCS(=O)(=O)C1 (stereo unspecified) | 0 | 0 | 0 | 0 | 10 | 0 | 0
